Source: PubChem BioAssay
A number with no mark means an inactive call. How the calls were made is not given here.

The compounds below were run against Pantothenate synthetase (Mycobacterium tuberculosis (strain ATCC 25618 / H37Rv)) (UniProt P9WIL5) (assay: Coupled enzyme confirmation of inhibitors against recombinant Mtb PanC (AID 375;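 further: 0% = full reaction with vehicle and 100% = no enzyme background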)). Conditions: coupled enzyme assay; at 10 µM, hits give high values.
Sequence of Pantothenate synthetase (Mycobacterium tuberculosis (strain ATCC 25618 / H37Rv)) (P9WIL5 whole entry, looked up): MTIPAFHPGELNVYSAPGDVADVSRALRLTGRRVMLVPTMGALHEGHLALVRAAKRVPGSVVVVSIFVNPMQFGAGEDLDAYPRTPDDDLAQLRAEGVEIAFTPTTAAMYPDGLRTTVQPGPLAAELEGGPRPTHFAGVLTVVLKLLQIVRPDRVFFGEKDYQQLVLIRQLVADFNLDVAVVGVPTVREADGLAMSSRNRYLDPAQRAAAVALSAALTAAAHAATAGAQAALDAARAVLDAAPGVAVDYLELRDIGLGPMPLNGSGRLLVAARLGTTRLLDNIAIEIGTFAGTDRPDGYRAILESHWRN
In the case of `Cn1c(Cl)nc2ccccc21`, the inhibition is reported as 0%. In the case of `O=c1oc2c3c4c(cc2cc1-c1nc2ccccc2[nH]1)CCCN4CCC3`, the inhibition is reported as 4%. In the case of `CC(C)CNC(=O)c1ccccc1NC(=O)c1ccc(CN2CCOCC2)cc1`, the inhibition is reported as 3%. `CCCC1C(C#N)=C(N)Oc2n[nH]c(C(C)(C)C)c21` (stereo unspecified) was tested, and the inhibition was 0%. `CCCCn1nnnc1NCc1cccs1` gave an inhibition of 0%. `CCOC(=O)Nc1cc(OC)c(OC)cc1Cc1nccc2cc(OC)c(OC)cc12` gave an inhibition of 0%.
